Test results taken from the supplement of paper PMC11732987, “Enantioselective OTUD7B fragment discovery through chemoproteomics screening and high-throughput optimisation” (Communications Chemistry, 2025).

Tests used:
Experiment in all cases: log2 ratio of Biotin-Ahx-Ub-VS probe labelling (fragment/DMSO); higher = less target engagement (more negative = stronger competition), active = hit call of the paper (q ≤ 0.05, log2 ratio ≤ -1)
Conditions in all cases: compound concentration: 200 uM; treatment time: 3 h
USP19 = target: T1, USP19 (UniProt O94966)
T1 sequence (whole entry): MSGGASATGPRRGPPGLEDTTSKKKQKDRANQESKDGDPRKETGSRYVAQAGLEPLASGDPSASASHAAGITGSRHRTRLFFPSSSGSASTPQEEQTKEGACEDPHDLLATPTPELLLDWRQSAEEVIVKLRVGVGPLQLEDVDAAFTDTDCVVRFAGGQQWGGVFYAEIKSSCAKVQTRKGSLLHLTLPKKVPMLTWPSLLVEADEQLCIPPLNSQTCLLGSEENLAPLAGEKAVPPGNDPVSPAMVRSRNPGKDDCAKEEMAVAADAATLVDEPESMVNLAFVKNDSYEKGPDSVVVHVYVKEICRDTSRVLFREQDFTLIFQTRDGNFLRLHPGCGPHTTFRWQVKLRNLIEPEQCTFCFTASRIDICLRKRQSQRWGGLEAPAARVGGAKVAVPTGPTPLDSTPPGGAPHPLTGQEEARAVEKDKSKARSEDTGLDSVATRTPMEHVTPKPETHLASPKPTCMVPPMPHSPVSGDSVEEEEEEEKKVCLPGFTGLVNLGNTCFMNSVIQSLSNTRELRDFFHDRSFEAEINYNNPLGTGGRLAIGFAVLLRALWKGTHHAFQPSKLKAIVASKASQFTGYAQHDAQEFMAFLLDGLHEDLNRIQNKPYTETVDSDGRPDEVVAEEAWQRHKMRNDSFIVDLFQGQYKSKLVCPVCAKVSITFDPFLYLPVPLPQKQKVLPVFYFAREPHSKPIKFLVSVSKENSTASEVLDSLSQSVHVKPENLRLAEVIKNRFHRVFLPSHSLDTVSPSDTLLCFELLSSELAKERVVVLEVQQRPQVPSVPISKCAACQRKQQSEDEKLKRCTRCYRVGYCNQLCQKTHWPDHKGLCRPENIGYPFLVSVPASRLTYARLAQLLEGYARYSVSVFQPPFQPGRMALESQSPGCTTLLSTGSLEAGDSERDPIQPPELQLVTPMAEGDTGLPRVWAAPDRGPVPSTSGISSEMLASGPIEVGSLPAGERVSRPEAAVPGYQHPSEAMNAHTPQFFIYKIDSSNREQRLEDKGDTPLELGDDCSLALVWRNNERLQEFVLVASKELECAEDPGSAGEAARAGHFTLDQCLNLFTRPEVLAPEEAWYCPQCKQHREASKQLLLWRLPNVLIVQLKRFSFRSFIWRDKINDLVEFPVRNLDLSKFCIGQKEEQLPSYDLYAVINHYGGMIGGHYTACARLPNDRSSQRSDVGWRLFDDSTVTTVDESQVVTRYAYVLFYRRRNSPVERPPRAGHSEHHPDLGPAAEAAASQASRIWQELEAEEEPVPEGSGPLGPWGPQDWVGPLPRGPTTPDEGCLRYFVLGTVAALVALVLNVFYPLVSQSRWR
Method in brief: (§1)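 Labelled DUBs from HEK293T lysate were NeutrAvidin-enriched, digested with LysC and trypsin, and run by diaPASEF LC-MS/MS. Before that, each 495 µg sample in Tris/CHAPS/IGEPAL buffer with protease inhibitors was treated in triplicate with fragment at 200 µM or vehicle for 3 h, then with Biotin-Ahx-Ub-VS at 0.5 µM final for 1 h. Values are average log2 ratios of fragment over vehicle by unpaired t-test, based on global-median-normalised Spectronaut label-free quantities from proteins with ≥2 unique peptides.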

USP22 = target: T2, USP22 (UniProt Q9UPT9)
T2 sequence (whole entry): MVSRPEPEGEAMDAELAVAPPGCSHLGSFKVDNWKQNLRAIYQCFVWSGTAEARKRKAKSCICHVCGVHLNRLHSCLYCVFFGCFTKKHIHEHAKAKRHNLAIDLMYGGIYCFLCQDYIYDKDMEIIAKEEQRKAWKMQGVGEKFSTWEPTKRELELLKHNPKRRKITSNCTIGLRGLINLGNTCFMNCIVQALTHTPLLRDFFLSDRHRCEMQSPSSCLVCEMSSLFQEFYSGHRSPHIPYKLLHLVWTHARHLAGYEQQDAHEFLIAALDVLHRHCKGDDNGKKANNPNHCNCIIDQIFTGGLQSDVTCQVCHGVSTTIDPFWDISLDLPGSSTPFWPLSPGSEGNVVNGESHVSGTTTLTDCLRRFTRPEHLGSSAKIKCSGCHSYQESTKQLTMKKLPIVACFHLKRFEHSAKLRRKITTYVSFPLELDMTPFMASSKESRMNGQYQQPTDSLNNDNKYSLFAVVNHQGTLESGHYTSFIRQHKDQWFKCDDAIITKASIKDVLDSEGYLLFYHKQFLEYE
Method in brief: as §1

USP24 = USP24 (UniProt Q9UPU5)
USP24, sequence (Q9UPU5 whole entry): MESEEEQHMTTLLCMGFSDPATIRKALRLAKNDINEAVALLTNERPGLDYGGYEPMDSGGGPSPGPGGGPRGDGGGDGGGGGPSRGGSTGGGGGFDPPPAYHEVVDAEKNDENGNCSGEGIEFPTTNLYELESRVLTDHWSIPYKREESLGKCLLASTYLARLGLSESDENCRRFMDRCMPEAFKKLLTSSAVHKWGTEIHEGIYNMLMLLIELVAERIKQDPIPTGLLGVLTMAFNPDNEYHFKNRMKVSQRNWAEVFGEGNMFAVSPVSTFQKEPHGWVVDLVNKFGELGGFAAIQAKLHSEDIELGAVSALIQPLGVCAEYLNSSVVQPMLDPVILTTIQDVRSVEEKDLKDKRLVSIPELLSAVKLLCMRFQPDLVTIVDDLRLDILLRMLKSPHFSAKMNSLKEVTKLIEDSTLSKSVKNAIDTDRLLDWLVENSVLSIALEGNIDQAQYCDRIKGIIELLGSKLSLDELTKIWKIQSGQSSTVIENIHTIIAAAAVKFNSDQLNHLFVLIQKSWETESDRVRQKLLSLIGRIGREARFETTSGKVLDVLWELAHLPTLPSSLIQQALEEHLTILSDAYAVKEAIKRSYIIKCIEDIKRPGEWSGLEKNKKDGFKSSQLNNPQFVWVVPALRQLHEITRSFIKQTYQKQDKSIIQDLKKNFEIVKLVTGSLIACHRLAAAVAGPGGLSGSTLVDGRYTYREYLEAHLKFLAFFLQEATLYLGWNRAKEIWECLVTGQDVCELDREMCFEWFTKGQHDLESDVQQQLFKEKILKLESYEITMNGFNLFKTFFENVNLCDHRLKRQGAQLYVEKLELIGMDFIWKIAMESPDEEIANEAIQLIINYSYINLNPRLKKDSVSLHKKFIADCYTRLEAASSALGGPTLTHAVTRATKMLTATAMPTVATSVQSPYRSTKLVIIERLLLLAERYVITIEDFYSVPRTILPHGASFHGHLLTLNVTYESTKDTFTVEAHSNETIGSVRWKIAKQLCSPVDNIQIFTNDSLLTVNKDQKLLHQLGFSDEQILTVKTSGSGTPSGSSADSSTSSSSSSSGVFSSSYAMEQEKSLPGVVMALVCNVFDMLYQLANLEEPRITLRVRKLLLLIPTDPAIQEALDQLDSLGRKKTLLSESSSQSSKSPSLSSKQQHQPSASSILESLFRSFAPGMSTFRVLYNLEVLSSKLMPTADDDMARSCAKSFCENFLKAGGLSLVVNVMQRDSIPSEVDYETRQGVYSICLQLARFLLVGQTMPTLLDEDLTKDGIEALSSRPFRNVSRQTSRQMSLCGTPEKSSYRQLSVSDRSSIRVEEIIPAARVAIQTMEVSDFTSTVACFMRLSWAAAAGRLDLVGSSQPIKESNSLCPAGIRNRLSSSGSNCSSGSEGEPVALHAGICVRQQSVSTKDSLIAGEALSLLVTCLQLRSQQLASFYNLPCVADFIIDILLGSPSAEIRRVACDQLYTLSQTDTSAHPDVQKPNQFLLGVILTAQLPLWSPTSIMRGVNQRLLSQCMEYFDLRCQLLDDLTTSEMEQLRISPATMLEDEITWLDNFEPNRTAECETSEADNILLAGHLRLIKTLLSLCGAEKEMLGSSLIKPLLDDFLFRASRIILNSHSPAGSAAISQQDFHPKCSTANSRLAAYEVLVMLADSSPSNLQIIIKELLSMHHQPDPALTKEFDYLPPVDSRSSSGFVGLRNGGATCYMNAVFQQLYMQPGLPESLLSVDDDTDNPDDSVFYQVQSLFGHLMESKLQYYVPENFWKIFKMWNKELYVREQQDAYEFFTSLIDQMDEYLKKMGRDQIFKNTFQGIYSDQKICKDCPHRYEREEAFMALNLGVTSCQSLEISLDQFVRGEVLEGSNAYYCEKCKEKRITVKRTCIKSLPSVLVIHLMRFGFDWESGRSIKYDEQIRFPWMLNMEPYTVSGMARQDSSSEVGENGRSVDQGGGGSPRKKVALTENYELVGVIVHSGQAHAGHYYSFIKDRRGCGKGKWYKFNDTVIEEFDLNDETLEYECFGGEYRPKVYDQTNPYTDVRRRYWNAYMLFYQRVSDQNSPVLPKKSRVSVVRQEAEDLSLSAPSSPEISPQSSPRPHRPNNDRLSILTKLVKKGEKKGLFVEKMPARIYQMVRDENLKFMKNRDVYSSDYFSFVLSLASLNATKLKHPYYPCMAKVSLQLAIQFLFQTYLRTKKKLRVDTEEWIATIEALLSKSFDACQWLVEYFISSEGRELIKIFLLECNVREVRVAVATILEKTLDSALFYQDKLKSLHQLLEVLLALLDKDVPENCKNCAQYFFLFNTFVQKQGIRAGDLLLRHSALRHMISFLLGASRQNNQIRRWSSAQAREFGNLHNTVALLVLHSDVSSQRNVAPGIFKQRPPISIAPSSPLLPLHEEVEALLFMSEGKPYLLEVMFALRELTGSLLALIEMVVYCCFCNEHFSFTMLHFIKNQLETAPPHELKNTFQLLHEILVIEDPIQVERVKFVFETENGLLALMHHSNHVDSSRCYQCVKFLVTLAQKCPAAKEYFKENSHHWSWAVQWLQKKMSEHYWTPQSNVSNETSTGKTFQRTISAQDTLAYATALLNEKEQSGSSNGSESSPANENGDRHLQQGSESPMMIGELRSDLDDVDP
Method in brief: as §1

USP25 = target: T3, USP25 (UniProt Q9UHP3)
T3 sequence (whole entry): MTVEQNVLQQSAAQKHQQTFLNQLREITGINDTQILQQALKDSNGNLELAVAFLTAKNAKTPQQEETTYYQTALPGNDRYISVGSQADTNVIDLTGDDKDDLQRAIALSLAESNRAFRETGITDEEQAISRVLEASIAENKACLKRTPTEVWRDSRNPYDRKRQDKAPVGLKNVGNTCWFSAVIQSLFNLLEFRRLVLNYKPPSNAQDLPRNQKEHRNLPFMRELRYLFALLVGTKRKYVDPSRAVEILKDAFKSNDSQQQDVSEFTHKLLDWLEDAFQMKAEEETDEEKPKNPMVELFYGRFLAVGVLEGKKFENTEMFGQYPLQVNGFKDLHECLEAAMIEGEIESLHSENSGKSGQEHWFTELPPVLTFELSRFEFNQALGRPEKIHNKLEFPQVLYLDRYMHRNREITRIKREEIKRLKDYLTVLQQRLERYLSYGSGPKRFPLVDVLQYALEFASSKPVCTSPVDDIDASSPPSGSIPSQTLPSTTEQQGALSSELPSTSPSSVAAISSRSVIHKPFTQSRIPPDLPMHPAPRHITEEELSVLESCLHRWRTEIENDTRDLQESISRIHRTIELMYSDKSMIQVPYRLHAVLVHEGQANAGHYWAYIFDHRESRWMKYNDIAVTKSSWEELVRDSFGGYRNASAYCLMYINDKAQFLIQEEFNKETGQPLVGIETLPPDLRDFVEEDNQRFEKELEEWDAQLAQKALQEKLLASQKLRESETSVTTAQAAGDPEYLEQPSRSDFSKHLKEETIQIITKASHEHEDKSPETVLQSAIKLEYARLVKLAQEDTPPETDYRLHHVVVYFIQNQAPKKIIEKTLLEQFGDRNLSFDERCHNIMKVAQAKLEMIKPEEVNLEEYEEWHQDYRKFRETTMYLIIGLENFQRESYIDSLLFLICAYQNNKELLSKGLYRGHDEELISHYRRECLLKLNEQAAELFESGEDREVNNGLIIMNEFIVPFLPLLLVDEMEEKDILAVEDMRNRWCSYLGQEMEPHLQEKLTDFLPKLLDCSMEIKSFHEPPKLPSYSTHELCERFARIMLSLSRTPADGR
Method in brief: as §1

USP28 = target: T4, USP28 (UniProt Q96RU2)
T4 sequence (whole entry): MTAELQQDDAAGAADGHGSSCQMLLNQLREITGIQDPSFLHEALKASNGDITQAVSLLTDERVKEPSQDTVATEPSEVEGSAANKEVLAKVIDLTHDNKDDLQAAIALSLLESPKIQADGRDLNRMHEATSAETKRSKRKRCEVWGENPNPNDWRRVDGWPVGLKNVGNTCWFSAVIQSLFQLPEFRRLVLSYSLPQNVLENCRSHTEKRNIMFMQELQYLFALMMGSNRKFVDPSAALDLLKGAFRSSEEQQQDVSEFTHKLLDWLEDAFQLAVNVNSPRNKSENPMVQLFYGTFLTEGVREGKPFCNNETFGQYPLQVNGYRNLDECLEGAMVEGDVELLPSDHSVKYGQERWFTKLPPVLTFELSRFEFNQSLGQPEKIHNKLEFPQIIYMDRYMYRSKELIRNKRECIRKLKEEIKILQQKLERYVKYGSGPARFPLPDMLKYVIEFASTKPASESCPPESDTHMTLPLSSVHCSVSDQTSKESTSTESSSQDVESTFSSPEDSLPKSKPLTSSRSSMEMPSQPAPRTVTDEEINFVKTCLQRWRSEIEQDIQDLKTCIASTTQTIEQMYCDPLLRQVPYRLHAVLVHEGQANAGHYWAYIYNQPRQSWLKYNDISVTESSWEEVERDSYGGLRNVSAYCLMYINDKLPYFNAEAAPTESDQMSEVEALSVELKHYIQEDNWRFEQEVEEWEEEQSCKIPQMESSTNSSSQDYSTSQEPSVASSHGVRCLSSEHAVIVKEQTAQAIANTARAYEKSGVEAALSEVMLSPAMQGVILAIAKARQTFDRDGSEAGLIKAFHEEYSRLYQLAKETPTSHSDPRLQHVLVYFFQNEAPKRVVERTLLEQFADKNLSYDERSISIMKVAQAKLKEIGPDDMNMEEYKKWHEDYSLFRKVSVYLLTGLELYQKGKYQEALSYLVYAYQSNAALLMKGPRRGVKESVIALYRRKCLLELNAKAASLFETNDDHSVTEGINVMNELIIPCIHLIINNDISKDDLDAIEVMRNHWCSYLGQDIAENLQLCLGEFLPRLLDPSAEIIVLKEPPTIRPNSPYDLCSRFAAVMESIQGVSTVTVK
Method in brief: as §1

Measured: log2 ratio of Biotin-Ahx-Ub-VS probe labelling

Cl.O=C(CCl)N[C@H]1C[C@@H](n2cccn2)C1
inactive: USP19 -0.157 | USP22 0.044 | USP24 -0.464 | USP25 -0.201 | USP28 -0.188
